# Experimental data: PubChem BioAssay (EPA / NIEHS)
# “And” between values parts separate entries of the source, which are not always exact repeats. Equal values may be shown once. Records with an inconclusive call do not appear. Some structures have more than one record in an assay (separate samples or runs), and their calls can disagree. The source made the active and inactive calls. Rule for the calls, unless noted: active = hit-call score of the fitted dose curve at least 0.9, where 1 is the maximum; inconclusive = response in the unintended direction; inactive = score below 0.9.
# Key:
# [1] = CCTE_Padilla_ZF_144hpf_TERATOSCORE: (Legacy) CCTE's 144 Hour Post-fertilization zebrafish Assay Teratoscore, Padilla Lab (AID 2283679; active = hit-call score of the fitted dose curve at least 0.9, where 1 is the maximum; inactive = score below 0.9;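 for AC50: zebrafish embryos with chorions exposed by immersion from 6-8 hpf to 5 dpf with daily renewal; teratogenicity score from eye scoring of death hatching and malformations at 144 hpf; higher score means more developmental defects relative to DMSO baseline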)
# How it was run: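 Larvae scored by eye at 144 hpf for death, hatching and malformations after a day in clean Hanks'. Before that, daily-renewed exposure at 80 uM (0.4% DMSO, 26C) from roughly 6-8 hpf through 5 dpf, 4 embryos per chemical.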
# [2] = STM_H9_OrnithineISnorm_perc: Stemina devTOX quickPredict H9 human embryonic stem cell (hESC)-based Assay for Ornithine (ORN) Metabolite Biomarker, Normalized (AID 2283712; active = hit-call score of the fitted dose curve at least 0.9, where 1 is the maximum; inactive = score below 0.9;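 note: ornithine released into spent medium during last day measured by mass spectrometry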)
# How it was run: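 Ornithine secreted by H9 hESCs after 72h compound treatment (daily media/compound renewal) was quantified in final-day media by UPLC-HRMS. Values are isotope-standard-normalized, expressed relative to 0.1% DMSO, fitted in positive direction.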
# [3] = STM_H9_CystineISnorm_perc: Stemina devTOX quickPredict H9 human embryonic stem cell (hESC)-based Assay for Cystine (CYSS) Metabolite Biomarker, Normalized (AID 2283713; active = hit-call score of the fitted dose curve at least 0.9, where 1 is the maximum; inactive = score below 0.9)
# How it was run: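 Cells are held undifferentiated and treated for 72h, receiving fresh medium with compound every 24h. Cystine secreted during the final day is quantified by UPLC-HRMS against a labeled spike-in, then expressed relative to the DMSO vehicle median.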
# [4] = Tanguay_ZF_120hpf_ActivityScore_legacy: (Legacy) Oregon State University Tanguay Lab 120 Hour Post-fertilization zebrafish Assay Score for Activity (AID 2283742);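 for AC50: dechorionated Tropical 5D wild-type zebrafish embryos held singly per well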
# How it was run: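 Binary scoring of mortality and morphology by brightfield at 24 and 120 hpf, summarised into one activity score from 18 components relative to DMSO. Wild-type Tropical 5D zebrafish, chorion removed at 4 hpf, static exposure 6–120 hpf, 28 °C.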
# [5] = ACEA_AR_agonist_AUC_viability: ACEA Biosciences xCELLigence Real-Time Cell Analysis on Androgen Receptor Agonism for Viability (AID 2283775);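 for AC50: viability read 80 hours after compound addition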
# How it was run: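 22Rv1 cells; impedance growth kinetics; 8-pt 1:4 dilutions from 100 uM top final, ≤0.5% DMSO; n = 2; 80 h read; AUC viability, loss-of-signal vs DMSO.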
# [6] = target: Luciferin 4-monooxygenase (Photinus pyralis) (UniProt P08659); test: CCTE_Simmons_QuantiLum_inhib_2: CCTE's Firefly Luciferase Inhibition Assay, Simmons Lab (AID 2283767);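 for AC50: potency for inhibitors that lower luciferase luminescence relative to DMSO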
# Sequence of Luciferin 4-monooxygenase (Photinus pyralis) (P08659 whole entry, looked up): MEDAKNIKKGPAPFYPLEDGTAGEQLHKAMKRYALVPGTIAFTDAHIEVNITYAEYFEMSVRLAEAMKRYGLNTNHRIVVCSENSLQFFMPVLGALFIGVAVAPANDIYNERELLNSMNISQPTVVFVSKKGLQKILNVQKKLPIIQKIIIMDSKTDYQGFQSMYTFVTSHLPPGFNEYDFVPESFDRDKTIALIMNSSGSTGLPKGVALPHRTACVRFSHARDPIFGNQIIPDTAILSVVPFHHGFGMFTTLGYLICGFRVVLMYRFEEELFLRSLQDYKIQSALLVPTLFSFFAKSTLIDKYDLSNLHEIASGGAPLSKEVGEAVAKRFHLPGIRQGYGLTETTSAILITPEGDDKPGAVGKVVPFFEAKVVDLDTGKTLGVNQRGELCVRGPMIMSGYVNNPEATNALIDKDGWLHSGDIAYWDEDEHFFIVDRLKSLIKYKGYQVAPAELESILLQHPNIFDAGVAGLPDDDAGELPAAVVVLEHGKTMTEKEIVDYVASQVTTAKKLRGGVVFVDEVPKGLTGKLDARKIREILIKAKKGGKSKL
# How it was run: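 First, 5 ng purified luciferase in phosphate buffer with BSA is dispensed per well. Next, test chemicals (5 nM to 87.5 uM final, 0.5% DMSO) are added and incubated 30 min at 37C in darkness. Finally, luciferin reagent is injected and luminescence read kinetically.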
# [7] = STM_H9_OrnCyssISnorm_ratio: Stemina devTOX quickPredict H9 human embryonic stem cell (hESC)-based Assay for Ornithine (ORN):Cystine (CYSS) Ratio (AID 2283714)
# How it was run: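 Ratio of internal-standard-normalized ornithine to cystine, measured by UPLC-HRMS in spent media from the last 24 h. H9 cells kept pluripotent, dosed 72 h with daily media and compound renewal; DMSO 0.1% serves as baseline.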
# [8] = ArunA_CellTiter_hNP: Viability Assessment in the ArunA Biomedical's Oris Neural Crest (hNC) Cell Migration Assay (AID 2283753)
# How it was run: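 Viability read with CellTiter 96 Aqueous One after 72 h chemical exposure of human hNP1 neuroprogenitors, which were plated on Matrigel in LIF/bFGF medium 16 h beforehand. Endpoint fitted in positive direction relative to DMSO.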
# [9] = ArunA_Migration_hNP: ArunA Biomedical's Oris Neuroprogenitor (hNP) Cell Migration Assay (AID 2283754)
# How it was run: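 Readout is calcein-AM fluorescence (ex494/em517) of cells migrating into the detection zone, relative to DMSO. hNP1 cells (H9-derived) grown on Matrigel behind stoppers 16 h, then stoppers pulled and chemical applied 72 h; cytochalasin D as control.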
# [10] = ArunA_Migration_hNC: ArunA Biomedical's Oris Neural Crest (hNC) Cell Migration Assay (AID 2283755)
# How it was run: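 Calcein-AM fluorescence (ex494 nm/em 517 nm) in the stopper-defined detection zone quantifies migration of hNC cells after 72 h chemical exposure; 60,000 cells/well plated on Matrigel with LIF and bFGF, 16 h pre-incubation. DMSO baseline.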
# [11] = ArunA_NOG_NucleusCount: ArunA Biomedical's Neurite Outgrowth (NOG) Assay for Nucleus Count (AID 2283756)
# How it was run: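 Viable neuron count, from Hoechst nuclei passing size and intensity gates, imaged at 20x on differentiated H9-derived human neurons. Exposure lasted 48 h from seeding; activity was scored relative to DMSO.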
# [12] = ArunA_NOG_NeuriteLength: ArunA Biomedical's Neurite Outgrowth (NOG) Assay for Neurite Length (AID 2283757)
# How it was run: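 Total neurite length per neuron, from traced βIII-tubulin-labelled processes longer than 10 um on viable Hoechst-gated cells, was scored as decrease from DMSO. Cells were hESC (H9)-derived neurons given 48 h chemical exposure immediately after seeding.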
# [13] = ArunA_NOG_NeuritesPerNeuron: ArunA Biomedical's Neurite Outgrowth (NOG) Assay for Neurites Per Neuron (AID 2283758)
# How it was run: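 Differentiated human H9-derived neurons exposed to chemicals for 48 h from seeding, then stained with Hoechst and βIII-tubulin/DyLight 488. Automated imaging counted neurites (processes >10 um) per valid neuron; loss of signal versus DMSO scored.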
# [14] = ArunA_NOG_BranchPointsPerNeurite: ArunA Biomedical's Neurite Outgrowth (NOG) Assay for Branch Points Per Neurite (AID 2283759)
# How it was run: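 Automated image analysis traced neurites (processes >10 um) from valid cell bodies after Hoechst and βIII-tubulin staining. hNN cells from H9 embryonic stem cells, 48 h exposure. Fitted bidirectionally against DMSO.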
# [15] = ArunA_CellTiter_hNC: Viability Assessment in the ArunA Biomedical's Oris Neural Crest (hNC) Cell Migration Assay (AID 2283752)
# How it was run: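 Seed 60,000 hNC cells per well onto Matrigel in basal growth medium containing LIF and bFGF. Incubate 16 h at 37C. Replace with test medium containing chemical for 72 h, then assess viability by CellTiter Aqueous One.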
# [16] = tested on: Thyroperoxidase (TPO), gene 445522; test: CCTE_Simmons_GUA_TPO: CCTE's Guaiacol Assay for Thyroperoxidase (TPO) Inhibition, Simmons Lab (AID 2283750)
# How it was run: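 Porcine thyroid microsomes (25 ug) in 200mM potassium phosphate, preincubated 30 s at 37C with compound (8 concentrations, 5 nM–87.5 uM) and 35mM guaiacol; 1mM H2O2 starts reaction. Absorbance change at 450nm over first 80 s; loss of signal versus DMSO, three replicates.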
smiles,measurement,setting,value
O=C(Oc1ccccc1)c1cccc(C(=O)Oc2ccccc2)c1,AC50,[1],9.15 µM (active)
same,outcome,[2],inactive
same,outcome,[3],inactive
same,outcome,[4],inactive
CCCCCCCCCCCCCCCCO,outcome,[2],inactive
same,outcome,[3],inactive
same,outcome,[4],inactive
same,outcome,[5],inactive
CC(C)COC(=O)CCCCC(=O)OCC(C)C,AC50,[1],32.4 µM (active)
same,outcome,[4],inactive
same,outcome,[5],inactive
CC(=O)S[C@H](C(=O)N[C@H]1Cc2ccccc2[C@H]2CCC[C@@H](C(=O)O)N2C1=O)C(C)C,outcome,[2],inactive
same,outcome,[3],inactive
same,outcome,[4],inactive
same,outcome,[5],inactive
CCCCc1nc2cccnc2n1Cc1ccc(-c2ccccc2-c2nnn[nH]2)cc1,outcome,[1],inactive
same,AC50,[5],50 µM (active)
O=C(N[C@@H](c1ccccc1)[C@@H]1CCCCN1)c1cccc(C(F)(F)F)c1Cl,AC50,[1],20.3 µM (active)
same,AC50,[4],53.2 µM (active)
same,AC50,[5],55.8 µM (active)
S=c1[nH]c2ccccc2s1,AC50,[1],31.1 µM (active)
same,outcome,[6],inactive
CCCCC(CC)COP(=O)(OCC(CC)CCCC)OCC(CC)CCCC (stereo not given),outcome,[2],inactive
same,outcome,[3],inactive
same,outcome,[7],inactive
same,outcome,[8],inactive
same,outcome,[9],inactive
same,outcome,[10],inactive
same,outcome,[11],inactive
same,outcome,[12],inactive
same,outcome,[13],inactive
same,outcome,[14],inactive
same,AC50,[5],17.6 µM (active)
O=C(NS(=O)(=O)/C=C/c1cccs1)c1ccc(F)cc1Br,outcome,[1],inactive
same,outcome,[4],inactive
same,AC50,[5],3.38 µM (active)
Cc1c(C)c2c(c(C)c1O)CCC(C)(COc1ccc(CC3SC(=O)NC3=O)cc1)O2 (stereo not given),AC50,[1],1.67 µM (active)
same,outcome,[6],inactive
same,AC50,[5],50 µM (active)
CC(N)=O,outcome,[1],inactive
same,outcome,[5],inactive
C=CCCCCCCCCCCCC,outcome,[1],inactive
same,outcome,[4],inactive
same,outcome,[5],inactive
NC=O,outcome,[1],inactive
same,outcome,[4],inactive
same,outcome,[5],inactive
Nc1nc(Cl)nc2c1ncn2[C@H]1C[C@H](O)[C@@H](CO)O1,AC50,[2],0.35 µM (active)
same,AC50,[3],0.348 µM (active)
same,AC50,[7],0.621 µM (active)
same,outcome,[4],inactive
same,AC50,[15],0.354 µM (active)
same,outcome,[15],inactive
same,AC50,[8],0.345 µM (active)
same,AC50,[9],289 nM (active) and 52.1 nM (active)
same,AC50,[10],120 nM (active) and 32 nM (active)
same,AC50,[11],1.81 µM (active)
same,AC50,[12],1.74 µM (active)
same,AC50,[13],1.58 µM (active)
same,AC50,[14],3.41 µM (active)
same,AC50,[5],1.98 µM (active)
CCCCCCC(CCCCCCCCCCC(=O)OCC(COC(C)=O)OC(C)=O)OC(C)=O (stereo not given),AC50,[1],7.74 µM (active)
same,outcome,[5],inactive
O=C1O[C@H]([C@H](O)CO)C(O)=C1O,outcome,[1],inactive
same,outcome,[6],inactive
same,outcome,[5],inactive
Nc1nc(=S)c2[nH]cnc2[nH]1,AC50,[2],3.06 µM (active)
same,AC50,[3],2.13 µM (active)
same,AC50,[7],2.97 µM (active)
same,AC50,[6],11.2 µM (active)
same,AC50,[5],0.655 µM (active)
CCCCOC(=O)CCCCC(=O)OCCCC,AC50,[1],15.9 µM (active)
same,outcome,[4],inactive
same,outcome,[5],inactive
O=C1OC(c2ccc(O)cc2)(c2ccc(O)cc2)c2ccccc21,outcome,[2],inactive
same,outcome,[3],inactive
same,outcome,[7],inactive
same,AC50,[9],26.9 µM (active)
same,AC50,[10],15.9 µM (active)
same,outcome,[11],inactive
same,outcome,[6],inactive
same,AC50,[5],21.1 µM (active)
CCCCCCC(C=O)=Cc1ccccc1,AC50,[1],13.9 µM (active)
same,AC50,[5],76.7 µM (active)
CC(=O)O,outcome,[1],inactive
same,outcome,[5],inactive
CC(C)(O)c1ccc(CNC(=O)c2cccnc2Oc2ccc(F)cc2)cc1,outcome,[1],inactive
same,outcome,[5],inactive
C#CC(O)C(CC)CCCC (stereo not given),AC50,[1],21.2 µM (active)
same,outcome,[4],inactive
same,outcome,[5],inactive
O=C1NC(=O)C(c2ccccc2)(c2ccccc2)N1,outcome,[2],inactive
same,outcome,[3],inactive
same,outcome,[7],inactive
same,outcome,[4],inactive
same,AC50,[5],33.6 µM (active)
Cc1cn([C@H]2C=C[C@@H](CO)O2)c(=O)[nH]c1=O,outcome,[2],inactive
same,outcome,[3],inactive
same,outcome,[7],inactive
same,outcome,[5],inactive
O=NO,outcome,[2],inactive
same,outcome,[3],inactive
same,outcome,[4],inactive
CC(C)c1cccc(C(C)C)c1NC(=O)NS(=O)(=O)c1cc(C(C)(C)O)co1,outcome,[1],inactive
same,AC50,[5],28.2 µM (active)
COc1ccc(OC(F)(F)F)cc1CN[C@H]1CCCN[C@H]1c1ccccc1,AC50,[1],56.5 µM (active)
same,AC50,[5],65.5 µM (active)
NCCOCCOCCN,outcome,[1],inactive
same,outcome,[5],inactive
NC(=Nc1ccccc1)Nc1ccccc1,outcome,[2],inactive
same,outcome,[3],inactive
COC(=O)[C@H]1[C@H]2C[C@@H]3c4[nH]c5cc(OC)ccc5c4CCN3C[C@H]2C[C@@H](OC(=O)c2cc(OC)c(OC)c(OC)c2)[C@@H]1OC,outcome,[2],inactive
same,AC50,[8],81.8 µM (active)
same,outcome,[9],inactive
same,AC50,[10],50 µM (active)
same,outcome,[11],inactive
same,outcome,[12],inactive
same,outcome,[13],inactive
same,outcome,[14],inactive
CC(C)NCC(O)c1ccc(O)c(O)c1 (stereo not given),AC50,[16],7.79 µM (active)
